{"source": "the supplement of paper PMC12282887", "assay_in_all_cases": "promoter activity interaction Z-score (Lux/OD deviation from empty-vector control); higher = stronger promoter induction by the compound", "key": {"[1]": {"test_system": "E. coli BW25113 acrABp lux reporter", "method_in_brief": "(§1)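 Low-copy luxCDABE promoter reporters were carried by E. coli BW25113, either wild type or lacking one of three genes, grown in 40 µl LB Lennox in 384-well plates at 37°C. Each compound was run at four 1:2 dilutions in biological duplicates, with OD600 and luminescence read every 30 min for 12 h. Integration used 0–8 h for wild type and 1–9 h for deletion strains, and wells under 10% of the median growth value were removed. Luminescence normalised to growth was fitted against a control, and the Z-transformed residual is the score.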"}, "[2]": {"test_system": "E. coli BW25113 marRABp lux reporter", "method_in_brief": "as §1"}, "[3]": {"test_system": "E. coli BW25113 micFp lux reporter", "method_in_brief": "as §1"}, "[4]": {"test_system": "E. coli BW25113 ompFp lux reporter", "method_in_brief": "as §1"}, "[5]": {"test_system": "E. coli BW25113 robp lux reporter", "method_in_brief": "as §1"}, "[6]": {"test_system": "E. coli BW25113 soxSp lux reporter", "method_in_brief": "as §1"}, "[7]": {"test_system": "E. coli BW25113 tolCp lux reporter", "method_in_brief": "as §1"}, "[8]": {"conditions": "1.9 µg/ml, genetic background: wild type"}, "[9]": {"conditions": "1.9 µg/ml, genetic background: ΔmarA"}, "[10]": {"conditions": "1.9 µg/ml, genetic background: Δrob"}, "[11]": {"conditions": "1.9 µg/ml, genetic background: ΔsoxS"}, "[12]": {"conditions": "3.7 µg/ml, genetic background: wild type"}, "[13]": {"conditions": "3.7 µg/ml, genetic background: ΔmarA"}, "[14]": {"conditions": "3.7 µg/ml, genetic background: Δrob"}, "[15]": {"conditions": "3.7 µg/ml, genetic background: ΔsoxS"}, "[16]": {"conditions": "7.4 µg/ml, genetic background: wild type"}, "[17]": {"conditions": "7.4 µg/ml, genetic background: ΔmarA"}, "[18]": {"conditions": "7.4 µg/ml, genetic background: Δrob"}, "[19]": {"conditions": "7.4 µg/ml, genetic background: ΔsoxS"}}, "note": "± gives the standard deviation of the averaged measurements.", "data": [{"smiles": "CCCCCCCCCCCCC[N+](C)(C)Cc1ccccc1", "note": "[Benzalkonium]", "values": [{"measurement": "promoter activity interaction Z-score", "setting": "[1]; [8]", "result": "-0.513 ± 0.068"}, {"measurement": "promoter activity interaction Z-score", "setting": "[1]; [9]", "result": "-0.237 ± 0.34"}, {"measurement": "promoter activity interaction Z-score", "setting": "[1]; [10]", "result": "-0.388 ± 0.4"}, {"measurement": "promoter activity interaction Z-score", "setting": "[1]; [11]", "result": "0.294 ± 0.89"}, {"measurement": "promoter activity interaction Z-score", "setting": "[1]; [12]", "result": "-0.16 ± 0.06"}, {"measurement": "promoter activity interaction Z-score", "setting": "[1]; [13]", "result": "-0.795 ± 0.15"}, {"measurement": "promoter activity interaction Z-score", "setting": "[1]; [14]", "result": "-0.554 ± 0.18"}, {"measurement": "promoter activity interaction Z-score", "setting": "[1]; [15]", "result": "0.231 ± 0.94"}, {"measurement": "promoter activity interaction Z-score", "setting": "[1]; [16]", "result": "-0.426 ± 0.23"}, {"measurement": "promoter activity interaction Z-score", "setting": "[1]; [17]", "result": "-0.878 ± 0.33"}, {"measurement": "promoter activity interaction Z-score", "setting": "[1]; [18]", "result": "-0.727 ± 0.24"}, {"measurement": "promoter activity interaction Z-score", "setting": "[1]; [19]", "result": "0.0433 ± 0.71"}, {"measurement": "promoter activity interaction Z-score", "setting": "[2]; [8]", "result": "-0.577 ± 0.068"}, {"measurement": "promoter activity interaction Z-score", "setting": "[2]; [9]", "result": "0.106 ± 0.047"}, {"measurement": "promoter activity interaction Z-score", "setting": "[2]; [10]", "result": "-0.463 ± 0.11"}, {"measurement": "promoter activity interaction Z-score", "setting": "[2]; [11]", "result": "-0.158 ± 0.0077"}, {"measurement": "promoter activity interaction Z-score", "setting": "[2]; [12]", "result": "-0.168 ± 0.0038"}, {"measurement": "promoter activity interaction Z-score", "setting": "[2]; [13]", "result": "-0.194 ± 0.23"}, {"measurement": "promoter activity interaction Z-score", "setting": "[2]; [14]", "result": "-0.586 ± 0.14"}, {"measurement": "promoter activity interaction Z-score", "setting": "[2]; [15]", "result": "-0.214 ± 0.035"}, {"measurement": "promoter activity interaction Z-score", "setting": "[2]; [16]", "result": "-0.235 ± 0.61"}, {"measurement": "promoter activity interaction Z-score", "setting": "[2]; [17]", "result": "-0.581 ± 0.057"}, {"measurement": "promoter activity interaction Z-score", "setting": "[2]; [18]", "result": "-0.529 ± 0.065"}, {"measurement": "promoter activity interaction Z-score", "setting": "[2]; [19]", "result": "-0.255 ± 0.23"}, {"measurement": "promoter activity interaction Z-score", "setting": "[3]; [8]", "result": "-0.76 ± 0.023"}, {"measurement": "promoter activity interaction Z-score", "setting": "[3]; [9]", "result": "0.0652 ± 0.0013"}, {"measurement": "promoter activity interaction Z-score", "setting": "[3]; [10]", "result": "0.0861 ± 0.12"}, {"measurement": "promoter activity interaction Z-score", "setting": "[3]; [11]", "result": "0.559 ± 0.1"}, {"measurement": "promoter activity interaction Z-score", "setting": "[3]; [12]", "result": "-0.0239 ± 0.31"}, {"measurement": "promoter activity interaction Z-score", "setting": "[3]; [13]", "result": "0.0187 ± 0.025"}, {"measurement": "promoter activity interaction Z-score", "setting": "[3]; [14]", "result": "-0.0547 ± 0.088"}, {"measurement": "promoter activity interaction Z-score", "setting": "[3]; [15]", "result": "0.312 ± 0.19"}, {"measurement": "promoter activity interaction Z-score", "setting": "[3]; [16]", "result": "-0.0221 ± 0.06"}, {"measurement": "promoter activity interaction Z-score", "setting": "[3]; [17]", "result": "0.112 ± 0.063"}, {"measurement": "promoter activity interaction Z-score", "setting": "[3]; [18]", "result": "-0.178 ± 0.013"}, {"measurement": "promoter activity interaction Z-score", "setting": "[3]; [19]", "result": "0.584 ± 0.26"}, {"measurement": "promoter activity interaction Z-score", "setting": "[4]; [8]", "result": "-0.908 ± 0.23"}, {"measurement": "promoter activity interaction Z-score", "setting": "[4]; [9]", "result": "-0.356 ± 0.42"}, {"measurement": "promoter activity interaction Z-score", "setting": "[4]; [10]", "result": "-1.25 ± 0.58"}, {"measurement": "promoter activity interaction Z-score", "setting": "[4]; [11]", "result": "-0.386 ± 0.51"}, {"measurement": "promoter activity interaction Z-score", "setting": "[4]; [12]", "result": "-0.513 ± 0.059"}, {"measurement": "promoter activity interaction Z-score", "setting": "[4]; [13]", "result": "-0.652 ± 0.036"}, {"measurement": "promoter activity interaction Z-score", "setting": "[4]; [14]", "result": "-1.38 ± 0.51"}, {"measurement": "promoter activity interaction Z-score", "setting": "[4]; [15]", "result": "-0.498 ± 0.53"}, {"measurement": "promoter activity interaction Z-score", "setting": "[4]; [16]", "result": "-0.731 ± 0.65"}, {"measurement": "promoter activity interaction Z-score", "setting": "[4]; [17]", "result": "-1.05 ± 0.44"}, {"measurement": "promoter activity interaction Z-score", "setting": "[4]; [18]", "result": "-1.75 ± 0.21"}, {"measurement": "promoter activity interaction Z-score", "setting": "[4]; [19]", "result": "-0.339 ± 0.55"}, {"measurement": "promoter activity interaction Z-score", "setting": "[5]; [8]", "result": "-1.53 ± 0.13"}, {"measurement": "promoter activity interaction Z-score", "setting": "[5]; [9]", "result": "-0.233 ± 0.25"}, {"measurement": "promoter activity interaction Z-score", "setting": "[5]; [10]", "result": "-0.222 ± 1.1"}, {"measurement": "promoter activity interaction Z-score", "setting": "[5]; [11]", "result": "-0.27 ± 0.21"}, {"measurement": "promoter activity interaction Z-score", "setting": "[5]; [12]", "result": "-0.668 ± 0.089"}, {"measurement": "promoter activity interaction Z-score", "setting": "[5]; [13]", "result": "-0.453 ± 0.016"}, {"measurement": "promoter activity interaction Z-score", "setting": "[5]; [14]", "result": "-0.648 ± 0.67"}, {"measurement": "promoter activity interaction Z-score", "setting": "[5]; [15]", "result": "-0.627 ± 0.58"}, {"measurement": "promoter activity interaction Z-score", "setting": "[5]; [16]", "result": "-0.364 ± 0.19"}, {"measurement": "promoter activity interaction Z-score", "setting": "[5]; [17]", "result": "-0.432 ± 0.13"}, {"measurement": "promoter activity interaction Z-score", "setting": "[5]; [18]", "result": "-0.777 ± 0.35"}, {"measurement": "promoter activity interaction Z-score", "setting": "[5]; [19]", "result": "-0.0429 ± 0.032"}, {"measurement": "promoter activity interaction Z-score", "setting": "[6]; [8]", "result": "-0.311 ± 0.12"}, {"measurement": "promoter activity interaction Z-score", "setting": "[6]; [9]", "result": "0.435 ± 0.12"}, {"measurement": "promoter activity interaction Z-score", "setting": "[6]; [10]", "result": "0.153 ± 0.081"}, {"measurement": "promoter activity interaction Z-score", "setting": "[6]; [11]", "result": "0.8 ± 0.97"}, {"measurement": "promoter activity interaction Z-score", "setting": "[6]; [12]", "result": "-0.00893 ± 0.087"}, {"measurement": "promoter activity interaction Z-score", "setting": "[6]; [13]", "result": "0.517 ± 0.017"}, {"measurement": "promoter activity interaction Z-score", "setting": "[6]; [14]", "result": "-0.0801 ± 0.15"}, {"measurement": "promoter activity interaction Z-score", "setting": "[6]; [15]", "result": "0.388 ± 0.66"}, {"measurement": "promoter activity interaction Z-score", "setting": "[6]; [16]", "result": "-0.156 ± 0.16"}, {"measurement": "promoter activity interaction Z-score", "setting": "[6]; [17]", "result": "0.256 ± 0.12"}, {"measurement": "promoter activity interaction Z-score", "setting": "[6]; [18]", "result": "-0.261 ± 0.034"}, {"measurement": "promoter activity interaction Z-score", "setting": "[6]; [19]", "result": "0.23 ± 0.41"}, {"measurement": "promoter activity interaction Z-score", "setting": "[7]; [8]", "result": "-0.208 ± 0.53"}, {"measurement": "promoter activity interaction Z-score", "setting": "[7]; [9]", "result": "1.08 ± 0.12"}, {"measurement": "promoter activity interaction Z-score", "setting": "[7]; [10]", "result": "1.06 ± 0.98"}, {"measurement": "promoter activity interaction Z-score", "setting": "[7]; [11]", "result": "0.966 ± 0.54"}, {"measurement": "promoter activity interaction Z-score", "setting": "[7]; [12]", "result": "-0.106 ± 0.92"}, {"measurement": "promoter activity interaction Z-score", "setting": "[7]; [13]", "result": "1.89 ± 1.1"}, {"measurement": "promoter activity interaction Z-score", "setting": "[7]; [14]", "result": "-0.289 ± 0.39"}, {"measurement": "promoter activity interaction Z-score", "setting": "[7]; [15]", "result": "0.246 ± 0.11"}, {"measurement": "promoter activity interaction Z-score", "setting": "[7]; [16]", "result": "0.0455 ± 1.8"}, {"measurement": "promoter activity interaction Z-score", "setting": "[7]; [17]", "result": "0.506 ± 0.55"}, {"measurement": "promoter activity interaction Z-score", "setting": "[7]; [18]", "result": "-0.0996 ± 0.22"}, {"measurement": "promoter activity interaction Z-score", "setting": "[7]; [19]", "result": "1.32 ± 2"}, {"measurement": "promoter activity interaction Z-score", "setting": "[7]; 14.9 µg/ml, genetic background: ΔsoxS", "result": "1.08 ± 0.5"}]}]}
